From PubChem BioAssay
For part of these data: Potency and affinity values are given separately. The source made the active and inactive calls. Unless noted, how the calls were made is not given here.

Legend:
[1] = antimalarial activity against Dd2 strain (AID 2302;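 active means growth inhibition above 50% at the single 2 µM test dose, taken to imply half-maximal potency below 2 µM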;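 further: 0% = DMSO untreated growth and 100% = chloroquine plus artemisinin killed control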); details: P. falciparum Dd2 in RBCs, LDH growth readout, 72 h; at 2 µM; stronger effect = higher value
[2] = human hepatoma cell viability loss – ATP luminescence, cytotoxicity control for P. falciparum antimalarial project, primary screen (AID 2303;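 active means inhibition above 50%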;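 further: 0% = DMSO wells and 100% = digitonin-killed cells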); details: HepG2 viability, 24-48 h, at 10 µM, stronger effect = higher value
[3] = biological target: L-lactate dehydrogenase (Plasmodium falciparum (isolate CDC / Honduras)) (UniProt Q27743); experiment: PfLDH activity inhibition – cell lysate, 3D7 strain, counter-screen for P. falciparum growth inhibition project (AID 2304);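 further: 0% = vehicle and 100% = reference inhibitor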; details: P. falciparum 3D7 crude extract, LDH APAD/NBT absorbance; at 2 µM; stronger effect = higher value
L-lactate dehydrogenase (Plasmodium falciparum (isolate CDC / Honduras)), sequence (Q27743 whole entry, looked up): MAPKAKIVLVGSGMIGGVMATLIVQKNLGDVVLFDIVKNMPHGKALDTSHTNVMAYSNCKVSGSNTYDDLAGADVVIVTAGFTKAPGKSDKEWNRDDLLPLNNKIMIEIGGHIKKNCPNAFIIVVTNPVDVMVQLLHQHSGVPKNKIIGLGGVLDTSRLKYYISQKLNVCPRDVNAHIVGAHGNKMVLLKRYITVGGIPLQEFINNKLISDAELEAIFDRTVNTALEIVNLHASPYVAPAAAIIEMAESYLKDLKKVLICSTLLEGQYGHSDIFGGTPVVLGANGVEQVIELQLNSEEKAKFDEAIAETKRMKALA

[4] = inhibition of 3D7 malaria parasite growth – strain 3D7 (AID 2306);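 further: 0% = DMSO wells and 100% = chloroquine plus artemisinin control wells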; details: P. falciparum 3D7 erythrocytic growth, LDH absorbance, 72 h; at 2 µM; stronger effect = higher value
[5] = biological target: Calcium-dependent protein kinase 1 (Plasmodium falciparum (isolate 3D7)) (UniProt P62344); experiment: PfCDPK1 kinase inhibitors, biochemical, TCAMS library (AID 1159585; cut-off not given, nearly all actives have IC50 up to about 0.98 µM;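 further: inhibitors leave more ATP so luminescence rises with inhibition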); details: recombinant PfCDPK1, Kinase-Glo ATP depletion luminescence
Calcium-dependent protein kinase 1 (Plasmodium falciparum (isolate 3D7)), sequence (P62344 whole entry, looked up): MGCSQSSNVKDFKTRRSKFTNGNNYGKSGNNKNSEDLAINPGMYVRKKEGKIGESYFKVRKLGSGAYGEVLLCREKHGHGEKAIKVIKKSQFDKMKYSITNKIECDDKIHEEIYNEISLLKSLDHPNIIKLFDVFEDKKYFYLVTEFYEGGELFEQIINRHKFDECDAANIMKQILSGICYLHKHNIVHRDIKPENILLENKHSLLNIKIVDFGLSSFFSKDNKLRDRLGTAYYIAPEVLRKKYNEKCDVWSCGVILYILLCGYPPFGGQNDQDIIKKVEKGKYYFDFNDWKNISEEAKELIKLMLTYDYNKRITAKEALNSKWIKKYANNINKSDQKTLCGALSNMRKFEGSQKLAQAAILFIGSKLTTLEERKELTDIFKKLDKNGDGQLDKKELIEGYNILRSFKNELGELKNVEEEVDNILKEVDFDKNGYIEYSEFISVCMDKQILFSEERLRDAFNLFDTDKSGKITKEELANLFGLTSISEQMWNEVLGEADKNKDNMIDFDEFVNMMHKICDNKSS

[6] = biological target: Plasmodium falciparum protein kinase 6 (PK6, PF3D7_1337100) (UniProt Q8IDW1); experiment: PfPK6 kinase inhibitors, biochemical, TCAMS library (AID 1159586); details: recombinant PfPK6, Kinase-Glo ATP depletion luminescence
Plasmodium falciparum protein kinase 6 (PK6, PF3D7_1337100), sequence (Q8IDW1 1-305): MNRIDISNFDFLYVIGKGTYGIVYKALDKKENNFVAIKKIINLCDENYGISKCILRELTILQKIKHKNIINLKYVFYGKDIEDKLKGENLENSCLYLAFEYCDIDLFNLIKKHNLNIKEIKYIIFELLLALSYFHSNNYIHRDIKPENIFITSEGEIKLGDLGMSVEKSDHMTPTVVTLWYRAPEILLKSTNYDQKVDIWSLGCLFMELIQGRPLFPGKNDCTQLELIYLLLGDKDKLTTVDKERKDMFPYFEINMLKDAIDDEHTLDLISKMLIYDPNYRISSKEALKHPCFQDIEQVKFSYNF

[7] = biological target: Protein kinase 7 (PK7), Plasmodium falciparum 3D7 (PF3D7_0213400) (UniProt Q7YTF7); experiment: inhibition of Plasmodium PK7 catalytic activity – biochemical, TCAMS antimalarial set, Kinase-Glo luminescence (AID 1159587); details: recombinant PfPK7, Kinase-Glo ATP depletion luminescence
Protein kinase 7 (PK7), Plasmodium falciparum 3D7 (PF3D7_0213400), sequence (Q7YTF7 1-343): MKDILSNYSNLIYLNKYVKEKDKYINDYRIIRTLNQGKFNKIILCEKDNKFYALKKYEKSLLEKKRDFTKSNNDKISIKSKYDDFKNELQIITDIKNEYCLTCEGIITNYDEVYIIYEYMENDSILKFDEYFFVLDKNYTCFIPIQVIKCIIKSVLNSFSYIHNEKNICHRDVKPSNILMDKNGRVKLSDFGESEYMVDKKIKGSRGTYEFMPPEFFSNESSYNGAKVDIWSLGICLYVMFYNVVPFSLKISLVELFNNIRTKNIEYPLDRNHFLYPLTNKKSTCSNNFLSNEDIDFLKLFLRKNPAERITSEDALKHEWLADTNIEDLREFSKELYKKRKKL

[8] = biological target: Calcium-dependent protein kinase 4 (Plasmodium falciparum (isolate 3D7)) (UniProt Q8IBS5); experiment: PfCDPK4 kinase inhibitors, biochemical, TCAMS library (AID 1159588; cut-off not given, nearly all actives have IC50 up to about 0.91 µM); details: recombinant PfCDPK4, Kinase-Glo ATP depletion luminescence
Calcium-dependent protein kinase 4 (Plasmodium falciparum (isolate 3D7)), sequence (Q8IBS5 whole entry, looked up): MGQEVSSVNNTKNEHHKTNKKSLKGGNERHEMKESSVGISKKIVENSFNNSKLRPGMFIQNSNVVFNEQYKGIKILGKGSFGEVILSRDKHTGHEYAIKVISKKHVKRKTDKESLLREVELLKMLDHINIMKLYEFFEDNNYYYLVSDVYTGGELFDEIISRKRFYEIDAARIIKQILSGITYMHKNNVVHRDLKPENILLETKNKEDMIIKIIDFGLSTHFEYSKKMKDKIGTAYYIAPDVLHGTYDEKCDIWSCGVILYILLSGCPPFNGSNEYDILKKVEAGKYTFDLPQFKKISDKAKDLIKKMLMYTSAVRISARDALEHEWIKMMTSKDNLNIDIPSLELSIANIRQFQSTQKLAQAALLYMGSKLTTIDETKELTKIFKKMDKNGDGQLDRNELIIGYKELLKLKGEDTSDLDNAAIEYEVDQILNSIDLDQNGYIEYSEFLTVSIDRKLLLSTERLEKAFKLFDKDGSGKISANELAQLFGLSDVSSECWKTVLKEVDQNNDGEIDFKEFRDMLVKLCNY

CCN1CCC(N(Cc2ccc(-c3ccc(C(F)(F)F)cc3)cc2)C(=O)Cn2c(CCc3cccc(F)c3F)nc(=O)c3ccccc32)CC1
active: growth inhibition [1] 95% | inhibition [2] 99% | growth inhibition [4] 95%
inactive: inhibition [3] 3% | outcome [5] | outcome [6] | outcome [7] | outcome [8]

COc1ccc2nccc([C@@H](O)CN3CCC(NC(=O)/C=C/c4cc([N+](=O)[O-])ccc4OC)CC3)c2c1
inactive: inhibition [2] 12% | inhibition [3] -1% | outcome [5] | outcome [6] | outcome [7] | outcome [8]
active: growth inhibition [1] 76% | growth inhibition [4] 99%

COc1ccccc1NC(=O)NC1CCN(CCCCCNC(=O)/C=C/c2ccc(Cl)c(Cl)c2)CC1
inactive: growth inhibition [1] 15% | inhibition [2] 4% | inhibition [3] -1% | outcome [5] | outcome [6] | outcome [7] | outcome [8]
active: growth inhibition [4] 100%

N/C(=N\c1ncccn1)Nc1cccc(Cc2ccccc2)n1
inactive: growth inhibition [1] 34% | inhibition [3] -2% | outcome [5] | outcome [6] | outcome [7] | outcome [8]
active: inhibition [2] 51% | growth inhibition [4] 90%

COc1ccc2nccc([C@@H](O)CN3CCC(NC(=O)/C=C/c4cccc(C)c4)CC3)c2c1
inactive: growth inhibition [1] 28% | inhibition [2] 16% | inhibition [3] -2% | outcome [5] | outcome [6] | outcome [7] | outcome [8]
active: growth inhibition [4] 84%

O=C(Nc1ccc([N+](=O)[O-])cc1)c1nn(-c2ccccc2)cc1N=Cc1cccc(O)c1
inactive: growth inhibition [1] 37% | inhibition [2] 10% | inhibition [3] -5% | outcome [5] | outcome [6] | outcome [7] | outcome [8]
active: growth inhibition [4] 98%

Cc1cccc2[nH]c(-c3ccc(-c4ccc(NC(=O)N[C@@H]5C[C@H]5c5ccccc5)cc4)cc3)nc12
active: growth inhibition [4] 96%
inactive: growth inhibition [1] 3% | inhibition [2] 28% | inhibition [3] -5% | outcome [5] | outcome [6] | outcome [7] | outcome [8]

NC(N)=Nc1ccc(OCCCCCOc2ccc(N=C(N)N)cc2Br)c(Br)c1
inactive: inhibition [2] 27% | inhibition [3] 0% | outcome [5] | outcome [6] | outcome [7] | outcome [8]
active: growth inhibition [1] 95% | growth inhibition [4] 92%

CCN(CC)CCn1c2ccccc2c2ccc(C(=O)Nc3ccc4sc(C)nc4c3)cc21
active: inhibition [2] 97% | growth inhibition [4] 84%
inactive: growth inhibition [1] 26% | inhibition [3] -5% | outcome [5] | outcome [6] | outcome [7] | outcome [8]

Cc1cc(N2CCN(C)CC2)nc2ccc(NC(=O)c3cccc(N(C)C)c3)cc12
active: growth inhibition [4] 85%
inactive: growth inhibition [1] 23% | inhibition [2] 9% | inhibition [3] 4% | outcome [5] | outcome [6] | outcome [7] | outcome [8]

N#Cc1ccc2[nH]cc(CN3CCC4(CC3)CN(CCNCc3ccccc3)C(=O)CO4)c2c1
active: growth inhibition [4] 98%
inactive: growth inhibition [1] -2% | inhibition [2] -3% | inhibition [3] 1% | outcome [5] | outcome [6] | outcome [7] | outcome [8]

O=c1cc(NCCCNCc2cc(C(F)(F)F)ccc2Cl)[nH]c2ccccc12
inactive: growth inhibition [1] 20% | inhibition [2] 25% | inhibition [3] -2% | outcome [5] | outcome [6] | outcome [7] | outcome [8]
active: growth inhibition [4] 90%

COc1ccc(C(O)CNC(C)CCc2ccccc2)cc1C(F)(F)F (centres undefined)
active: growth inhibition [1] 100% | growth inhibition [4] 99%
inactive: inhibition [2] 3% | inhibition [3] 1% | outcome [5] | outcome [6] | outcome [7] | outcome [8]

CN(C)c1ccc(CN2CCCCC(NC(=O)c3cc(-c4ccccc4Cl)cs3)C2)cc1 (centres undefined)
active: growth inhibition [4] 91%
inactive: growth inhibition [1] 14% | inhibition [2] 10% | inhibition [3] -3% | outcome [5] | outcome [6] | outcome [7] | outcome [8]

CN1CCN(CCCN(Cc2ccc(-c3cccc(CNC4CCCC4)c3)cc2)C(=O)Nc2ccccc2)CC1
inactive: inhibition [2] 28% | inhibition [3] -3% | outcome [5] | outcome [6] | outcome [7] | outcome [8]
active: growth inhibition [1] 76% | growth inhibition [4] 92%

COc1c(O)cc2oc(-c3ccc(O)cc3)cc(=O)c2c1O
inactive: growth inhibition [1] 0% | inhibition [2] 6% | inhibition [3] -1% | outcome [5] | outcome [6] | outcome [7] | outcome [8]
active: growth inhibition [4] 96%

CC(C)n1c(C2CCN(CC3CCN(C(=O)/C=C/c4ccc(Cl)c(Cl)c4)CC3)CC2)nc2ccccc21
inactive: growth inhibition [1] 7% | inhibition [2] 36% | inhibition [3] 2% | outcome [5] | outcome [6] | outcome [7] | outcome [8]
active: growth inhibition [4] 94%

O=C(NCCCCN1CCC(c2ccc3c(c2OCC(O)c2ccc(Cl)cc2)CCCC3)CC1)c1ccc(-c2ccc(C(F)(F)F)cc2)cc1 (centres undefined)
active: growth inhibition [1] 67% | inhibition [2] 100% | growth inhibition [4] 89%
inactive: inhibition [3] -3% | outcome [5] | outcome [6] | outcome [7] | outcome [8]
